Source: PubChem BioAssay (EPA / NIEHS)
Records with an inconclusive call do not appear. The source made the active and inactive calls. Rule for the calls, unless noted: active = hit-call score of the fitted dose curve at least 0.9, where 1 is the maximum; inactive = score below 0.9.

Legend:
[1] = target: human RAR-related Orphan Receptor gamma (RORg), RORC (gene 6097) (UniProt P51449); assay: ATG_RORg_TRANS: Attagene TRANS-FACTORIAL HepG2 Assay for human RAR-related Orphan Receptor gamma (RORg) (AID 2283011; active = hit-call score of the fitted dose curve at least 0.9, where 1 is the maximum)
human RAR-related Orphan Receptor gamma (RORg), RORC (gene 6097), sequence (P51449 whole entry, looked up, the tested form may be a part): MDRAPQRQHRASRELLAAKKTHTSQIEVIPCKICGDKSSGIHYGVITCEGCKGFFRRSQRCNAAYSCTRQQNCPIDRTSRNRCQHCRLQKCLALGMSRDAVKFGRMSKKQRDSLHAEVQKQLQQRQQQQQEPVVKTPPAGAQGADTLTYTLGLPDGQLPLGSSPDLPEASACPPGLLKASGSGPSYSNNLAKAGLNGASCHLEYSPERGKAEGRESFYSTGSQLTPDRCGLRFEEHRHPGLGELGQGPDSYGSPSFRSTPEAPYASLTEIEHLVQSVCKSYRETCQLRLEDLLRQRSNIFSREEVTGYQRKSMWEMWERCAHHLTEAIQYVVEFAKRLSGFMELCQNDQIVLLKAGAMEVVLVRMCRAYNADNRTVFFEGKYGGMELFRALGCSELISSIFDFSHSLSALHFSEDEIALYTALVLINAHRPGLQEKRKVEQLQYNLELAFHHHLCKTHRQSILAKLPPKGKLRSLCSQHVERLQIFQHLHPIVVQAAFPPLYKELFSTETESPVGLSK
How it was run: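 Chimeric RORg-Gal4 transactivation in transfected HepG2; 24 h exposure; RT-PCR/capillary electrophoresis readout of reporter mRNA, DMSO baseline.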

[2] = target: human Retinoid X Receptor beta (RXRb), RXRB (gene 6257) (UniProt P28702); assay: ATG_RXRb_TRANS: Attagene TRANS-FACTORIAL HepG2 Assay for human Retinoid X Receptor beta (RXRb) (AID 2283013; active = hit-call score of the fitted dose curve at least 0.9, where 1 is the maximum)
human Retinoid X Receptor beta (RXRb), RXRB (gene 6257), sequence (P28702 whole entry, looked up, the tested form may be a part): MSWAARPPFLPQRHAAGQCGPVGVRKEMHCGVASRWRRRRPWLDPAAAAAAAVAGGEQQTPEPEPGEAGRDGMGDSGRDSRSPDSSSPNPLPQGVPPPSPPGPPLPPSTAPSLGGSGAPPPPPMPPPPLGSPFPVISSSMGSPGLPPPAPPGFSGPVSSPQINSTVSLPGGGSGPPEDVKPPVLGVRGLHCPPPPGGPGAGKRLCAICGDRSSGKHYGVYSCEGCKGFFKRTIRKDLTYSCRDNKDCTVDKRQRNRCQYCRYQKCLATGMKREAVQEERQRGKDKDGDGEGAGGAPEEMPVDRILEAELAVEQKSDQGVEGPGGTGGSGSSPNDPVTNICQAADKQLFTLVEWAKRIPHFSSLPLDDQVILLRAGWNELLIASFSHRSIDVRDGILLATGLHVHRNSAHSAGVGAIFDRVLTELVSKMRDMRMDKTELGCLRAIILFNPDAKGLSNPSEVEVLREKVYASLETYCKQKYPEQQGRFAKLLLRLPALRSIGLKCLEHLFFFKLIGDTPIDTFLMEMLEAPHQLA
How it was run: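 After a 24 h incubation with test chemical, transfected HepG2 cells carrying NR-Gal4 fusions and GAL4-UAS reporter transcription units yield RNA whose reporter cDNA is FAM-labelled, HpaI-cut and sized by capillary electrophoresis; increases over DMSO are scored.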

[3] = read-out: E-selectin (Homo sapiens) (UniProt P16581); assay: BSK_3C_Eselectin: BioMAP Diversity Plus: 3C Assay for Eselectin Biomarker Activity (AID 2283015); conditions: primary human endothelial cells (HUVEC); actives raise or lower the signal
How it was run: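 Endpoint derived by bidirectional fitting against DMSO vehicle; signal is ELISA-detected E-selectin from primary HUVEC at 24 h post-dosing, with parallel SRB staining (0.1% SRB, 560 nm) flagging cytotoxicity.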

[4] = read-out: Interleukin-1 alpha (IL1a), IL1A (gene 3552); assay: BSK_BE3C_IL1a: BioMAP Diversity Plus: BE3C Assay for Interleukin-1 alpha (IL1a) Biomarker Activity (AID 2283016); conditions: primary human bronchial epithelial cells; actives raise or lower the signal
How it was run: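 Measured in human lung primary bronchial epithelial cells: IL-1a by ELISA at 24 h after dosing, with bidirectional fitting against DMSO.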

[5] = read-out: Monocyte Chemoattractant Protein-1 (MCP1), CCL2 (gene 6347); assay: BSK_3C_MCP1: BioMAP Diversity Plus: 3C Assay for Monocyte Chemoattractant Protein-1 (MCP1) Biomarker Activity (AID 2283017); conditions: primary human endothelial cells (HUVEC); actives raise or lower the signal
How it was run: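 Using human vascular primary endothelium, researchers measured MCP-1 by ELISA 24 h after treatment, with DMSO serving as negative control for bidirectional fitting.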

[6] = read-out: Monocyte Chemoattractant Protein-1 (MCP1), CCL2 (gene 6347); assay: BSK_4H_MCP1: BioMAP Diversity Plus: 4H Assay for Monocyte Chemoattractant Protein-1 (MCP1) Biomarker Activity (AID 2283018); conditions: primary human endothelial cells (HUVEC); actives raise or lower the signal
How it was run: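 Primary human umbilical vein endothelium is exposed to chemical for 24 h before MCP-1 is assayed by ELISA. Concentration-response fitted bidirectionally relative to DMSO.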

[7] = read-out: Human Leukocyte Antigen - DR isotype (HLADR), HLA-DRA (gene 3122); assay: BSK_3C_HLADR: BioMAP Diversity Plus: 3C Assay for Human Leukocyte Antigen - DR isotype (HLADR) Biomarker Activity (AID 2283019); conditions: primary human endothelial cells (HUVEC); actives raise or lower the signal
How it was run: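 Compound added to primary HUVEC cultures, 24 h incubation, then HLA-DR determined by ELISA; endpoint derived by bidirectional fitting relative to DMSO negative control.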

[8] = read-out: Interleukin-8 (IL8), CXCL8 (gene 3576); assay: BSK_3C_IL8: BioMAP Diversity Plus: 3C Assay for Interleukin-8 (IL8) Biomarker Activity (AID 2283020); conditions: primary human endothelial cells (HUVEC); actives raise or lower the signal
How it was run: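 Using DMSO-treated wells as the baseline, bidirectional curve fitting was applied to ELISA-measured IL-8 from human umbilical vein endothelial cultures sampled 24 h after compound addition.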

[9] = read-out: Monokine induced gamma interferon (MIG), CXCL9 (gene 4283); assay: BSK_3C_MIG: BioMAP Diversity Plus: 3C Assay for Monokine induced gamma interferon (MIG) Biomarker Activity (AID 2283021); conditions: primary human endothelial cells (HUVEC); actives raise or lower the signal
How it was run: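 ELISA-measured MIG in dosed HUVEC 3C cultures at 24 h, analysed by bidirectional fitting with DMSO defining baseline activity.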

[10] = BSK_3C_SRB: Viability Assessment in the BioMAP Diversity Plus: 3C Assay (AID 2283023); conditions: primary human endothelial cells (HUVEC);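 note: cells read 24 h after compound dosing; fitted both ways against DMSO so a hit may be signal rise or drop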
How it was run: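 Overt cytotoxicity is gauged in parallel confluent HUVEC cultures by SRB total-protein staining at the time of biomarker measurement, 24 h after dosing. Gain or loss of signal is fitted versus DMSO.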

[11] = read-out: Matrix Metallopeptidase 1 (MMP1), MMP1 (gene 4312); assay: BSK_BE3C_MMP1: BioMAP Diversity Plus: BE3C Assay for Matrix Metallopeptidase 1 (MMP1) Biomarker Activity (AID 2283024); conditions: primary human bronchial epithelial cells; actives raise or lower the signal
How it was run: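 In this multiplexed primary-cell system, human bronchial epithelium received chemicals for 24 h before an ELISA for MMP1. Values reflect bidirectional fits normalised to the DMSO baseline.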

[12] = BSK_3C_Vis: BioMAP Diversity Plus: 3C Assay for Morphology Visualization (AID 2283025); conditions: primary human endothelial cells (HUVEC);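 note: fitted both ways so gain or loss versus DMSO counts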;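 for AC50: light microscopy image of cell morphology used as background control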
How it was run: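 Light-microscopy morphology readout, 24 h exposure, human primary umbilical vein endothelium; analysed relative to DMSO with bidirectional fitting.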

[13] = read-out: Pselectin, SELP (gene 6403); assay: BSK_4H_Pselectin: BioMAP Diversity Plus: 4H Assay for Pselectin Biomarker Activity (AID 2283026); conditions: primary human endothelial cells (HUVEC); actives raise or lower the signal
How it was run: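 Bidirectional fits against DMSO gave the endpoint. Cells: primary human umbilical vein endothelium, chemical-treated for 24 h before ELISA detection of P-selectin.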

[14] = BSK_4H_SRB: Viability Assessment in the BioMAP Diversity Plus: 4H Assay (AID 2283027); conditions: primary human endothelial cells (HUVEC);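 note: cells exposed to compound for 24 h before staining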;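 for AC50: curves fitted both ways versus DMSO so AC50 may be loss or gain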
How it was run: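 Cytotoxicity readout: sulforhodamine B (0.1%) staining of total protein after 10% TCA fixation, measured at 560 nm in human umbilical vein endothelium at 24 h. DMSO set the baseline; fitting was bidirectional.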

[15] = BSK_BE3C_SRB: Viability Assessment in the BioMAP Diversity Plus: BE3C Assay (AID 2283028); conditions: primary human bronchial epithelial cells;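 for AC50: fitted both ways so AC50 may mark signal gain or loss versus DMSO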
How it was run: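 SRB total-protein staining (0.1%, after TCA fixation) of chemically dosed human bronchial epithelial primary cells at 24 h; DMSO serves as the negative control for bidirectional curve fitting.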

[16] = read-out: Thrombomodulin, THBD (gene 7056); assay: BSK_3C_Thrombomodulin: BioMAP Diversity Plus: 3C Assay for Thrombomodulin Biomarker Activity (AID 2283029); conditions: primary human endothelial cells (HUVEC); actives raise or lower the signal
How it was run: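 In a multiplexed primary-cell system, human umbilical vein endothelium received chemical and was assayed 24 h later for thrombomodulin by ELISA. Parallel cultures were SRB-stained (0.1% SRB after 10% TCA fixation, read at 560 nm) to flag cytotoxicity.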

[17] = read-out: Urokinase-type plasminogen activator receptor (uPAR), PLAUR (gene 5329); assay: BSK_4H_uPAR: BioMAP Diversity Plus: 4H Assay for Urokinase-type plasminogen activator receptor (uPAR) Biomarker Activity (AID 2283030); conditions: primary human endothelial cells (HUVEC); actives raise or lower the signal
How it was run: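 Endpoint derived via bidirectional curve fitting against DMSO baseline; readout was ELISA detection of uPAR on umbilical vein endothelial cells at 24 h post-treatment, with SRB-stained parallel cultures assessing cytotoxicity.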

[18] = target: Retinoic acid receptor RXR-alpha (Homo sapiens) (UniProt P19793); assay: ATG_RXRa_TRANS: Attagene TRANS-FACTORIAL HepG2 Assay for human Retinoid X Receptor alpha (RXRa) (AID 2283012; active = hit-call score of the fitted dose curve at least 0.9, where 1 is the maximum)
Retinoic acid receptor RXR-alpha (Homo sapiens), sequence (P19793 whole entry, looked up, the tested form may be a part): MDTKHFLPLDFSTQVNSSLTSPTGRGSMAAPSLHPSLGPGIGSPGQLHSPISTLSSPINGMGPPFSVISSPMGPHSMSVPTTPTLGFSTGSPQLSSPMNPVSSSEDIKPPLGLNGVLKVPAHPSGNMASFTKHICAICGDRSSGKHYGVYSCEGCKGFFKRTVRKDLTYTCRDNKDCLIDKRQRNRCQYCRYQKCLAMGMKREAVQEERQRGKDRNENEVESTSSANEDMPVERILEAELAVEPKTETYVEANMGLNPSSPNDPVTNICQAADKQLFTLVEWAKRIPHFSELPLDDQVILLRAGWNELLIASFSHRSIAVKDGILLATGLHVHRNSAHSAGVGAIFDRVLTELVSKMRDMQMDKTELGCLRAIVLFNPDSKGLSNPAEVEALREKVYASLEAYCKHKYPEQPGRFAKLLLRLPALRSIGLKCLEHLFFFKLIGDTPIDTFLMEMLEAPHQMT
How it was run: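 Chimeric NR-GAL4 trans-activation in HepG2, 24 h treatment; reporter transcripts quantified by fluorescence on capillary electrophoresis, analysed for upward change from DMSO.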

[19] = target: human Vitamin D Receptor (VDR), VDR (gene 7421) (UniProt P11473); assay: ATG_VDR_TRANS: Attagene TRANS-FACTORIAL HepG2 Assay for human Vitamin D Receptor (VDR) (AID 2283022; active = hit-call score of the fitted dose curve at least 0.9, where 1 is the maximum)
human Vitamin D Receptor (VDR), VDR (gene 7421), sequence (P11473 whole entry, looked up): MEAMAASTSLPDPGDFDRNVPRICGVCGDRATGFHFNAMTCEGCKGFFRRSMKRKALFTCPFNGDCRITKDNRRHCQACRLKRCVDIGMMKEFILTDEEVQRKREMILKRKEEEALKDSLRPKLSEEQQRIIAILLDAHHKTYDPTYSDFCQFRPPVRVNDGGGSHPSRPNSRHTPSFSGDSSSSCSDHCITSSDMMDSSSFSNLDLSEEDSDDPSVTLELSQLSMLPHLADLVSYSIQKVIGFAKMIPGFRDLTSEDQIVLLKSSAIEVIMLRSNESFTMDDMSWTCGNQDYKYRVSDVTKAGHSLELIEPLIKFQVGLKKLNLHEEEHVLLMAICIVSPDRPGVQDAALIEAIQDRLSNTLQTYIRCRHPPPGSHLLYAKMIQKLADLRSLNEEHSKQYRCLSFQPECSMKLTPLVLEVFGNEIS
How it was run: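 Multiplexed TRANS reporter in HepG2; 24 h treatment; reporter mRNA by RT-PCR plus capillary electrophoresis; upregulation scored relative to DMSO.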

Measured: AC50

E-selectin (Homo sapiens), sequence (P16581 whole entry, looked up): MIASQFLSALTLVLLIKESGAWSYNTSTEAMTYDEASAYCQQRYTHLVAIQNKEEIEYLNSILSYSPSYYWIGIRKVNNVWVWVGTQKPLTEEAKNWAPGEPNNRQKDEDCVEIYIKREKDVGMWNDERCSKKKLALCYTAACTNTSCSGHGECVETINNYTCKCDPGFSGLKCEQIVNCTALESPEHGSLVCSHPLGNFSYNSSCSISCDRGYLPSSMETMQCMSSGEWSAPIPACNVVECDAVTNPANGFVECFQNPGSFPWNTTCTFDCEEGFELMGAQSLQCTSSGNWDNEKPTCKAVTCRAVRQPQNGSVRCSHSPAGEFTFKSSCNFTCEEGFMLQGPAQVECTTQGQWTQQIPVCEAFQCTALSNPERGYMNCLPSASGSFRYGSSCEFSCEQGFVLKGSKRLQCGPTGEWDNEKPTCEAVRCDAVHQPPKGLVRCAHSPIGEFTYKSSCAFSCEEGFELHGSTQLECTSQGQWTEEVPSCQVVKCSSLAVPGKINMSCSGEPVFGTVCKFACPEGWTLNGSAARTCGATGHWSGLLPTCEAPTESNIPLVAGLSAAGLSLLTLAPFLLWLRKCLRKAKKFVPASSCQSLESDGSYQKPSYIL

N#CN
inactive: [1] | [2] | [3] | [4] | [5] | [6] | [7] | [8] | [9] | [10] | [11] | [12] | [13] | [14] | [15] | [16] | [17]

CCN(CC)C(=O)SCc1ccc(Cl)cc1
active: [5] 3.72 µM
inactive: [1] | [18] | [2] | [3] | [4] | [6] | [7] | [19] | [10] | [11] | [12] | [13] | [14] | [15] | [17]

CCOC1Oc2ccc(OS(C)(=O)=O)cc2C1(C)C (stereo unspecified)
active: [5] 24.8 µM | [7] 23 µM | [10] 24.1 µM
inactive: [1] | [18] | [2] | [3] | [4] | [6] | [8] | [11] | [12] | [13] | [14] | [15] | [16] | [17]

[2H]C1([2H])[n+]2ccccc2-c2cccc[n+]2C1([2H])[2H]
active: [11] 2.08 µM | [15] 13.3 µM | [17] 1.49 µM
inactive: [1] | [2] | [3] | [4] | [5] | [6] | [7] | [8] | [19] | [10] | [12] | [13] | [14] | [16]

CC(C)(C)C(O)/C(=C\c1ccc(Cl)cc1Cl)n1cncn1 (stereo unspecified)
active: [3] 24 µM | [4] 32.9 µM | [5] 30.9 µM | [6] 22.6 µM | [7] 31.6 µM | [8] 32.2 µM | [10] 27.8 µM | [11] 33.6 µM | [12] 37.2 µM | [13] 32.1 µM | [14] 15.8 µM | [17] 27.9 µM
inactive: [18] | [9] | [19]

Cc1[nH]c(=O)n(C(C)(C)C)c(=O)c1Cl
active: [7] 13.2 µM
inactive: [1] | [3] | [4] | [5] | [6] | [8] | [10] | [11] | [12] | [13] | [14] | [15] | [17]
